The source made the active and inactive calls. The calls were made as follows: active = hit-call score of the fitted dose curve at least 0.9, where 1 is the maximum; inactive = score below 0.9.
How the values were obtained:
Conditions in all cases: mRNA level, 48 h; actives raise or lower the signal
[1] = read-out: Tumor necrosis factor receptor superfamily member 6 (Homo sapiens) (UniProt P25445); test: LTEA_HepaRG_FAS: Life Technologies and Expression Analysis (LTEA) Assay for Fas cell surface death receptor (FAS) using HepaRG (AID 2283447)
In short: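 FAS transcript level was measured by TaqMan qRT-PCR against three housekeeping genes after 48 h chemical exposure. Cells were HepaRG, 0.5% DMSO vehicle, with a top concentration of 100 uM and half-log dilutions over eight points, in duplicate.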

[2] = read-out: Fatty acid synthase (Homo sapiens) (UniProt P49327); test: LTEA_HepaRG_FASN: Life Technologies and Expression Analysis (LTEA) Assay for Fatty Acid Synthase (FASN) using HepaRG (AID 2283448)
In short: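 Differentiated human HepaRG cells were exposed for 48 h in serum-free induction medium to eight half-log concentrations up to 100 uM in 0.5% DMSO, in duplicate. FASN mRNA was quantified by TaqMan qRT-PCR, normalized to ACTB/GAPDH/POLR2A, and fitted bidirectionally against DMSO.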

[3] = read-out: Cyclin D2 (CCND2), CCND2 (gene 894); test: LTEA_HepaRG_CCND2: Life Technologies and Expression Analysis (LTEA) Assay for Cyclin D2 (CCND2) using HepaRG (AID 2283449)
In short: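 Read-out is CCND2 mRNA level measured by qRT-PCR in human HepaRG liver cells and normalised to three housekeeping genes. Chemicals were applied for 48 h at up to 100 uM, with gain or loss fitted relative to 0.5% DMSO.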

[4] = read-out: Cyclin Dependent Kinase Inhibitor 1A (CDKN1A), CDKN1A (gene 1026); test: LTEA_HepaRG_CDKN1A: Life Technologies and Expression Analysis (LTEA) Assay for Cyclin Dependent Kinase Inhibitor 1A (CDKN1A) using HepaRG (AID 2283450)
In short: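 Differentiated HepaRG cells in serum-free induction medium, exposed 48 h in duplicate to eight half-log concentrations up to 100 uM in 0.5% DMSO. mRNA measured by TaqMan qRT-PCR, normalized to ACTB, GAPDH, POLR2A; bidirectional fit versus DMSO.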

[5] = read-out: Cyclin D1 (CCND1), CCND1 (gene 595); test: LTEA_HepaRG_CCND1: Life Technologies and Expression Analysis (LTEA) Assay for Cyclin D1 (CCND1) using HepaRG (AID 2283451)
In short: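 Differentiated HepaRG cells exposed 48 h in serum-free induction medium to eight half-log concentrations from 100 uM top, 0.5% DMSO, duplicates. CCND1 mRNA measured by Fluidigm TaqMan qRT-PCR, normalised to ACTB, GAPDH, POLR2A; bidirectional fit.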

[6] = read-out: catalase (CAT), CAT (gene 847); test: LTEA_HepaRG_CAT: Life Technologies and Expression Analysis (LTEA) Assay for catalase (CAT) using HepaRG (AID 2283452)
In short: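 Expression of CAT was quantified by TaqMan qRT-PCR with ACTB/GAPDH/POLR2A normalization after 48 h chemical exposure of HepaRG. Eight-point half-log series, top 100 uM, in 0.5% DMSO; gain or loss fitted against vehicle.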

[7] = read-out: flavin-containing dimethylaniline monooxygenases 3 (FMO3), FMO3 (gene 2328); test: LTEA_HepaRG_FMO3: Life Technologies and Expression Analysis (LTEA) Assay for flavin-containing dimethylaniline monooxygenases 3 (FMO3) using HepaRG (AID 2283453)
In short: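 HepaRG, 48 h exposure, 8-pt half-log series from 100 uM, 0.5% DMSO vehicle, duplicates; FMO3 transcript by Fluidigm TaqMan qRT-PCR, housekeeping-normalized; gain/loss fit vs DMSO.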

[8] = read-out: Cytochrome P450 (CYP1A1), CYP1A1 (gene 1543); test: LTEA_HepaRG_CYP1A1: Life Technologies and Expression Analysis (LTEA) Assay for Cytochrome P450 (CYP1A1) using HepaRG (AID 2283454)
In short: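 Differentiated human HepaRG cells, after 48 h plating, exposed in duplicate for 48 h in serum-free induction medium to 8 half-log concentrations up to 100 uM in 0.5% DMSO. CYP1A1 mRNA by qRT-PCR, normalized to ACTB/GAPDH/POLR2A; bidirectional fit versus DMSO.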

[9] = read-out: CFLAR gene, CFLAR (gene 8837); test: LTEA_HepaRG_CFLAR: Life Technologies and Expression Analysis (LTEA) Assay for CFLAR gene using HepaRG (AID 2283455)
In short: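 HepaRG, 48 h exposure, 8-pt conc-response (100 uM top, half-log), 0.5% DMSO vehicle, duplicates. CFLAR expression by qRT-PCR; ACTB/GAPDH/POLR2A normalization; gain or loss fit vs DMSO baseline.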

[10] = read-out: Forkhead box O1 (FOXO1), FOXO1 (gene 2308); test: LTEA_HepaRG_FOXO1: Life Technologies and Expression Analysis (LTEA) Assay for Forkhead box O1 (FOXO1) using HepaRG (AID 2283456)
In short: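 Readout is FOXO1 transcript level by multiplexed qRT-PCR against three housekeeping genes, curve-fitted in both directions relative to 0.5% DMSO vehicle. Human HepaRG cultures received chemicals for 48 h, up to 100 uM in half-log steps.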

[11] = read-out: growth arrest and DNA damage 45 (GADD45A), GADD45A (gene 1647); test: LTEA_HepaRG_GADD45A: Life Technologies and Expression Analysis (LTEA) Assay for growth arrest and DNA damage 45 (GADD45A) using HepaRG (AID 2283458)
In short: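 Differentiated HepaRG cells were exposed in duplicate for 48 h in serum-free induction medium to 8-point half-log concentrations up to 100 uM in 0.5% DMSO. GADD45A mRNA was measured by TaqMan qRT-PCR, normalized to ACTB, GAPDH and POLR2A, with bidirectional fitting versus DMSO.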

[12] = read-out: Forkhead box O3 (FOXO3), FOXO3 (gene 2309); test: LTEA_HepaRG_FOXO3: Life Technologies and Expression Analysis (LTEA) Assay for Forkhead box O3 (FOXO3) using HepaRG (AID 2283459)
In short: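 HepaRG, 48 h post-dose; 8 conc., half-log from 100 uM, 0.5% DMSO, duplicates; serum-free induction medium. Readout: FOXO3 mRNA, TaqMan qRT-PCR, housekeeping-normalized. Bidirectional curve fit vs DMSO baseline.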

[13] = read-out: ABC Transporter (ABCB1), ABCB1 (gene 5243); test: LTEA_HepaRG_ABCB1: Life Technologies and Expression Analysis (LTEA) Assay for ABC Transporter (ABCB1) using HepaRG (AID 2283460)
In short: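 Expression of ABCB1 was quantified by qRT-PCR against three housekeeping genes after human HepaRG cultures received test chemicals for 48 hours. Concentrations spanned eight half-log steps topping at 100 uM in 0.5% DMSO; gain or loss of signal was fitted relative to vehicle.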

[14] = read-out: growth arrest and DNA damage 45 (GADD45B), GADD45B (gene 4616); test: LTEA_HepaRG_GADD45B: Life Technologies and Expression Analysis (LTEA) Assay for growth arrest and DNA damage 45 (GADD45B) using HepaRG (AID 2283461)
In short: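 Differentiated human HepaRG cells in serum-free induction medium exposed 48 h in duplicate to eight concentrations, top 100 uM, half-log steps, 0.5% DMSO. GADD45B mRNA by TaqMan qRT-PCR, normalized to ACTB, GAPDH, POLR2A; bidirectional fit versus DMSO.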

[15] = read-out: ABC Transporter (ABCC3), ABCC3 (gene 8714); test: LTEA_HepaRG_ABCC3: Life Technologies and Expression Analysis (LTEA) Assay for ABC Transporter (ABCC3) using HepaRG (AID 2283462)
In short: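 Differentiated human HepaRG cells exposed 48 h in serum-free induction medium, 0.5% DMSO vehicle, 8-point half-log series to 100 uM in duplicate. ABCC3 mRNA by qRT-PCR, normalised to ACTB, GAPDH, POLR2A; bidirectional fit vs DMSO.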

[16] = read-out: ABC Transporter (ABCB11), ABCB11 (gene 8647); test: LTEA_HepaRG_ABCB11: Life Technologies and Expression Analysis (LTEA) Assay for ABC Transporter (ABCB11) using HepaRG (AID 2283463)
In short: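 ABCB11 transcript levels are read by Fluidigm TaqMan qRT-PCR after 48 h chemical treatment of human HepaRG cells. Concentrations span 100 uM downward in half-log steps with 0.5% DMSO; gain or loss is fitted against DMSO controls.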

[17] = read-out: ABC Transporter (ABCC2), ABCC2 (gene 1244); test: LTEA_HepaRG_ABCC2: Life Technologies and Expression Analysis (LTEA) Assay for ABC Transporter (ABCC2) using HepaRG (AID 2283464)
In short: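 Differentiated HepaRG cells in serum-free induction medium exposed 48 h to eight half-log concentrations up to 100 uM, 0.5% DMSO, in duplicate. ABCC2 mRNA measured by qRT-PCR (TaqMan, Fluidigm), normalized to ACTB, GAPDH and POLR2A. Fitted in both directions against DMSO.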

[18] = read-out: Broad substrate specificity ATP-binding cassette transporter ABCG2 (Homo sapiens) (UniProt Q9UNQ0); test: LTEA_HepaRG_ABCG2: Life Technologies and Expression Analysis (LTEA) Assay for ABC Transporter (ABCG2) using HepaRG (AID 2283465)
In short: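 Read-out is ABCG2 mRNA induction or loss quantified by qRT-PCR after 48 h chemical treatment of human HepaRG cells, normalized to three housekeeping genes. Concentrations reached 100 uM top in half-log steps; fitting was bidirectional against 0.5% DMSO.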

Measured: AC50

Sequence of Broad substrate specificity ATP-binding cassette transporter ABCG2 (Homo sapiens) (Q9UNQ0 whole entry, looked up): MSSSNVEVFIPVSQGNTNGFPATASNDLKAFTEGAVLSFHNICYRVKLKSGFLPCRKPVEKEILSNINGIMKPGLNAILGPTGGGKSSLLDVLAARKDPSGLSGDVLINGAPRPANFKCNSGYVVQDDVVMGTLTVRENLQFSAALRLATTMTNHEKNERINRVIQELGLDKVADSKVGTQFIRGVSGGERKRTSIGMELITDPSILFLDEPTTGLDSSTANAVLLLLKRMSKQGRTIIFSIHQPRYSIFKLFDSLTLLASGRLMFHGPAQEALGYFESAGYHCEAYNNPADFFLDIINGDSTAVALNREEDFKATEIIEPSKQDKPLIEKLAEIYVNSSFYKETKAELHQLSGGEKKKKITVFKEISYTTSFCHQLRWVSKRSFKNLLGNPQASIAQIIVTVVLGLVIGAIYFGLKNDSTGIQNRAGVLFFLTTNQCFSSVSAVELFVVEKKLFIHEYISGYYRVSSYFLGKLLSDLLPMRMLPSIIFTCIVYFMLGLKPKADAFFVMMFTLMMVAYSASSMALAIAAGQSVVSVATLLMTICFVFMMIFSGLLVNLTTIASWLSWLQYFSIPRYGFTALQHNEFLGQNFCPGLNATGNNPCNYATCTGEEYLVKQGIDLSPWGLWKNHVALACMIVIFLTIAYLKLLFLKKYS
Sequence of Fatty acid synthase (Homo sapiens) (P49327 whole entry, looked up): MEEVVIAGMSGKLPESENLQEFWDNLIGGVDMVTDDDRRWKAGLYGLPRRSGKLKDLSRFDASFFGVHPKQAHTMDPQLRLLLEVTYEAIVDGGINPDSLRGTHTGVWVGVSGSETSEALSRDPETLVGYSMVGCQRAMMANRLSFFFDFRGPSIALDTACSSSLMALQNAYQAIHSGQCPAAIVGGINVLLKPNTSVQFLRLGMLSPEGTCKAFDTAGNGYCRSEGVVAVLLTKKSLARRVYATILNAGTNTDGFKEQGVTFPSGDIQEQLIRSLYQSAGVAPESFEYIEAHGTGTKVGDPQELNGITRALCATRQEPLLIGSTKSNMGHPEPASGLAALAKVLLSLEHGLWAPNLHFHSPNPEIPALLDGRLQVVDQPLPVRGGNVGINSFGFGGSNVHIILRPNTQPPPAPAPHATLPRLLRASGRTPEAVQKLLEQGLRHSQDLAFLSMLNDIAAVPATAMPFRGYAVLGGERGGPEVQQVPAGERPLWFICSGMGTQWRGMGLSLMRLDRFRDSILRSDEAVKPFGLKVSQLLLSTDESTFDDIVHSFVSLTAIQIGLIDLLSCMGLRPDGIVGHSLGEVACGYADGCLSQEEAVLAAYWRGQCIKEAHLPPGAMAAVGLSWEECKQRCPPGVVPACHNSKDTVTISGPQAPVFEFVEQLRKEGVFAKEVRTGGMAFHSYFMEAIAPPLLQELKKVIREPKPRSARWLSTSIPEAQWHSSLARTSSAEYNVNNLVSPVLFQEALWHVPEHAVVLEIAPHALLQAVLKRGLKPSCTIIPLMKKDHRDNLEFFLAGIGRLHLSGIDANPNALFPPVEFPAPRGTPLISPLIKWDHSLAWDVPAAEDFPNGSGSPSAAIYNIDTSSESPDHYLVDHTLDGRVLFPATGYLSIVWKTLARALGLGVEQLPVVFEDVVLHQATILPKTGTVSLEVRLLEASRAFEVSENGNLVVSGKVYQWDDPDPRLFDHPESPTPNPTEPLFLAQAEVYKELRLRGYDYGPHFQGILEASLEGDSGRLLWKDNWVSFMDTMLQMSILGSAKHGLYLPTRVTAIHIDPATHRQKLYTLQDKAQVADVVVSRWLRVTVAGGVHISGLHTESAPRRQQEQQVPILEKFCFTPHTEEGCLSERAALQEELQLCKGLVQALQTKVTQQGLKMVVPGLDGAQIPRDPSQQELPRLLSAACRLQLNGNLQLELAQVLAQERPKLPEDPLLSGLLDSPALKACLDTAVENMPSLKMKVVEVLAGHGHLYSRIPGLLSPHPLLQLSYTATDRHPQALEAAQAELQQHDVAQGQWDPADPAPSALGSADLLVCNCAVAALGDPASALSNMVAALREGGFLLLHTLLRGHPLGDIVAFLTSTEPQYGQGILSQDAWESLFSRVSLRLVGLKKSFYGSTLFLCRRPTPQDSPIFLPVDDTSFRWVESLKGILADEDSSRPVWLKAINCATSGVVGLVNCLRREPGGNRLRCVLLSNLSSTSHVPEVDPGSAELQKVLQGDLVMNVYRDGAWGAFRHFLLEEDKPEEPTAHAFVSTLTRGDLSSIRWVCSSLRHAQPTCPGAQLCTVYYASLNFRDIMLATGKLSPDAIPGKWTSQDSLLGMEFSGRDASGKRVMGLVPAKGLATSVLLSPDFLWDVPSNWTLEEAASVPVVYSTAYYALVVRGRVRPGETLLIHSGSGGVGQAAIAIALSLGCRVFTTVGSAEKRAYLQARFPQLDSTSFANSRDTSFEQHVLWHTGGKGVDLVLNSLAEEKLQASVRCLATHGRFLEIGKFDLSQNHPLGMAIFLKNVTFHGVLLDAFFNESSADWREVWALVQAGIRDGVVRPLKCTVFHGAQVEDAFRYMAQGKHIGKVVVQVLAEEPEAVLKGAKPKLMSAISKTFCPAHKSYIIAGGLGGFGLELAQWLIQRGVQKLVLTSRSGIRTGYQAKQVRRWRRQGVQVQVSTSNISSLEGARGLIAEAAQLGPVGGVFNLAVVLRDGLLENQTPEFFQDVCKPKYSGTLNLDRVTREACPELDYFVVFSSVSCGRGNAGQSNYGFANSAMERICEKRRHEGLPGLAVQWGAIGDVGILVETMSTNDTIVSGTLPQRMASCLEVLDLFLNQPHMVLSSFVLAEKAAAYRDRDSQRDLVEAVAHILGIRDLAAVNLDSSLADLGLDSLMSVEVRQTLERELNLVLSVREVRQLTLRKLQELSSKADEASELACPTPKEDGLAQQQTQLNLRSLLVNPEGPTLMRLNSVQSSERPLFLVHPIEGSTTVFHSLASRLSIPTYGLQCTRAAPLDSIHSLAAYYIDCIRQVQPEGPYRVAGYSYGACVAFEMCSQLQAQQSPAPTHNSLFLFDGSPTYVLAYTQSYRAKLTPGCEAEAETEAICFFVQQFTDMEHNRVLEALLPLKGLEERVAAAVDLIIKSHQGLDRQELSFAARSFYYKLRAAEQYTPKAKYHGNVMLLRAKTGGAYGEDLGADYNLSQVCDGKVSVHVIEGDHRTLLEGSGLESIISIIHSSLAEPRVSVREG

CCN(CC)CCO
inactive: all assays above

Clc1ccc(C(c2ccc(Cl)cc2)C(Cl)Cl)cc1
active: [2] 73.7 µM | [8] 29.5 µM | [13] 31.6 µM | [16] 81.8 µM | [17] 19.3 µM
inactive: all other assays above

COC(=O)c1ccccc1N
not listed: [16]
inactive: all other assays above

CCCCOC(=O)c1ccccc1C(=O)OCc1ccccc1
active: [8] 15.1 µM
inactive: all other assays above

[Cl-].[Cl-].[Hg+2]
active: [8] 50 µM | [14] 50 µM
not listed: [16]
inactive: all other assays above

CCC12COCN1COC2
active: [8] 50 µM
not listed: [11]
inactive: all other assays above

CO[C@@H]1[C@H](OC(=O)NC(=O)CCl)CC[C@]2(CO2)[C@H]1[C@@]1(C)O[C@@H]1CC=C(C)C
active: [8] 16 µM | [16] 0.286 µM
not listed: [11]
inactive: all other assays above

Reference: PubChem BioAssay (EPA / NIEHS)
